Drawing on ChEMBL document CHEMBL1961873, “Compounds: GSK PKIS; Assays: Nanosyn kinase panel” (2012), this text covers inhibition for 17 compounds.

For assay [1], the system named is Tyrosine-protein kinase ABL1 (Homo sapiens), P00519 [T315I]. Particulars: at 1 µM.
The test system of assay [2] is Tyrosine-protein kinase ABL1 (Homo sapiens), P00519 [Y253F]. Particulars: at 0.1 µM.
The test system is the same in assay [3]. Particulars: at 1 µM.
In assay [4] the target is Tyrosine-protein kinase ABL1 (Homo sapiens) (UniProt P00519). Particulars: at 0.1 µM.
Assay [5] shares this target. Particulars: at 1 µM.
Assay [6] deals with ALK tyrosine kinase receptor (Homo sapiens) (UniProt Q9UM73). Particulars: at 0.1 µM.
For assay [7] the target is unchanged. Particulars: at 1 µM.
Assay [8] has as its target Tyrosine-protein kinase ABL2 (Homo sapiens) (UniProt P42684). Particulars: at 0.1 µM.
Assay [9] has the same target. Particulars: at 1 µM.
The target in assay [10] is Tyrosine-protein kinase receptor UFO (Homo sapiens) (UniProt P30530). Particulars: at 0.1 µM.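 Further: values are mean percent inhibition of AXL from the GSK PKIS screen.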

One may read the inhibition as the relative decrease from the control value, in per cent.

Tyrosine-protein kinase ABL2 (Homo sapiens), sequence (P42684 whole entry): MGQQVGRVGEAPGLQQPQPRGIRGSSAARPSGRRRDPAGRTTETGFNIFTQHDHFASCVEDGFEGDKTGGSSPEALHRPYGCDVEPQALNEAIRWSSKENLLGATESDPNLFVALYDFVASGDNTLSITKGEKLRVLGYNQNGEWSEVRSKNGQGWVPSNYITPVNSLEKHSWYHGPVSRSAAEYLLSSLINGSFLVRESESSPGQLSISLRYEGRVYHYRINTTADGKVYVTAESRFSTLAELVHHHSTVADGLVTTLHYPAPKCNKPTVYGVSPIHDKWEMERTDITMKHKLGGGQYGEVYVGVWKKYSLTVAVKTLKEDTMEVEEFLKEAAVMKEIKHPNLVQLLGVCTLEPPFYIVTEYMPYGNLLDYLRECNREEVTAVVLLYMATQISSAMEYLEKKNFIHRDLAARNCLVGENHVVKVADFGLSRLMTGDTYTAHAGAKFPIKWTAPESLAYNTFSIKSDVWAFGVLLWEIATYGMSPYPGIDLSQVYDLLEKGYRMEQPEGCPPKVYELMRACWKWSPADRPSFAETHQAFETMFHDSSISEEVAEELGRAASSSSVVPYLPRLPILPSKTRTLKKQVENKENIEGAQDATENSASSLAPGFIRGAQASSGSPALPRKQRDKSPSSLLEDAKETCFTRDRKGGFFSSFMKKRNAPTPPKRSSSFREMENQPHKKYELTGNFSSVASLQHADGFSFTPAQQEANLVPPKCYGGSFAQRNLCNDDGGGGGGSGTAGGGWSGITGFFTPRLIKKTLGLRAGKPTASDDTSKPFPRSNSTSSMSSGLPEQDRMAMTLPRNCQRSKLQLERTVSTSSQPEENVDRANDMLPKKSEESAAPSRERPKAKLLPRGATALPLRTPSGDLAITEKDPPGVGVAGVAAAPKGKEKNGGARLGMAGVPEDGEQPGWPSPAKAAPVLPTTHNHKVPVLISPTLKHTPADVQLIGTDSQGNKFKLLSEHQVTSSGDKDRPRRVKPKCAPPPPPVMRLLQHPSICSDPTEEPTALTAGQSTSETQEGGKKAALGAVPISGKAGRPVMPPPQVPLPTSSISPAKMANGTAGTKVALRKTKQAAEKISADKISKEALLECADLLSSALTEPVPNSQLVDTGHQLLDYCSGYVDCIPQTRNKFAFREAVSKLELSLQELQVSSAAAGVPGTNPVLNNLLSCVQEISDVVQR
Tyrosine-protein kinase receptor UFO (Homo sapiens), sequence (P30530 whole entry): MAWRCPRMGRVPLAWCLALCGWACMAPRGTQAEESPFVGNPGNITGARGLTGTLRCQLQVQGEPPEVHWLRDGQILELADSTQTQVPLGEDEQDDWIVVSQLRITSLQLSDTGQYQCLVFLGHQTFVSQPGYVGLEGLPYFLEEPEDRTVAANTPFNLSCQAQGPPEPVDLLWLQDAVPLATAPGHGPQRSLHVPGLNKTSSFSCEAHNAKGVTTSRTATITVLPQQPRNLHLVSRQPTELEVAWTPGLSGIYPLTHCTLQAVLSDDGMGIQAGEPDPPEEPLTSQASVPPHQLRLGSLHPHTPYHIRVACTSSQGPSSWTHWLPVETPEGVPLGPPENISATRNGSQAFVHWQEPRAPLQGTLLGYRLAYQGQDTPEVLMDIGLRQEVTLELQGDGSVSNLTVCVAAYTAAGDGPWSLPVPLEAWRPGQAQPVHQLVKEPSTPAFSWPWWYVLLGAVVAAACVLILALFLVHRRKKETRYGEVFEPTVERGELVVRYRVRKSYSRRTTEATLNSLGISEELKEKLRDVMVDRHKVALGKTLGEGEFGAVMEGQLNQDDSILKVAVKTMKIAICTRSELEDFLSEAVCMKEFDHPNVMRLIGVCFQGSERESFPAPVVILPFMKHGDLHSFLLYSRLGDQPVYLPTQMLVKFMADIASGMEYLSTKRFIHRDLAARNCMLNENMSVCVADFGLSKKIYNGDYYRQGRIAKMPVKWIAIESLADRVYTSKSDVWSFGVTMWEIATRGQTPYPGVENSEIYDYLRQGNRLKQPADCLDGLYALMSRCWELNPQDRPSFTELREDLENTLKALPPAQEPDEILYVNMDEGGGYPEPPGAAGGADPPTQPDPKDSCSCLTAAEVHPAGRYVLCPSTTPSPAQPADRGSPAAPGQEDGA
ALK tyrosine kinase receptor (Homo sapiens), sequence (Q9UM73 19-1620 limits assumed): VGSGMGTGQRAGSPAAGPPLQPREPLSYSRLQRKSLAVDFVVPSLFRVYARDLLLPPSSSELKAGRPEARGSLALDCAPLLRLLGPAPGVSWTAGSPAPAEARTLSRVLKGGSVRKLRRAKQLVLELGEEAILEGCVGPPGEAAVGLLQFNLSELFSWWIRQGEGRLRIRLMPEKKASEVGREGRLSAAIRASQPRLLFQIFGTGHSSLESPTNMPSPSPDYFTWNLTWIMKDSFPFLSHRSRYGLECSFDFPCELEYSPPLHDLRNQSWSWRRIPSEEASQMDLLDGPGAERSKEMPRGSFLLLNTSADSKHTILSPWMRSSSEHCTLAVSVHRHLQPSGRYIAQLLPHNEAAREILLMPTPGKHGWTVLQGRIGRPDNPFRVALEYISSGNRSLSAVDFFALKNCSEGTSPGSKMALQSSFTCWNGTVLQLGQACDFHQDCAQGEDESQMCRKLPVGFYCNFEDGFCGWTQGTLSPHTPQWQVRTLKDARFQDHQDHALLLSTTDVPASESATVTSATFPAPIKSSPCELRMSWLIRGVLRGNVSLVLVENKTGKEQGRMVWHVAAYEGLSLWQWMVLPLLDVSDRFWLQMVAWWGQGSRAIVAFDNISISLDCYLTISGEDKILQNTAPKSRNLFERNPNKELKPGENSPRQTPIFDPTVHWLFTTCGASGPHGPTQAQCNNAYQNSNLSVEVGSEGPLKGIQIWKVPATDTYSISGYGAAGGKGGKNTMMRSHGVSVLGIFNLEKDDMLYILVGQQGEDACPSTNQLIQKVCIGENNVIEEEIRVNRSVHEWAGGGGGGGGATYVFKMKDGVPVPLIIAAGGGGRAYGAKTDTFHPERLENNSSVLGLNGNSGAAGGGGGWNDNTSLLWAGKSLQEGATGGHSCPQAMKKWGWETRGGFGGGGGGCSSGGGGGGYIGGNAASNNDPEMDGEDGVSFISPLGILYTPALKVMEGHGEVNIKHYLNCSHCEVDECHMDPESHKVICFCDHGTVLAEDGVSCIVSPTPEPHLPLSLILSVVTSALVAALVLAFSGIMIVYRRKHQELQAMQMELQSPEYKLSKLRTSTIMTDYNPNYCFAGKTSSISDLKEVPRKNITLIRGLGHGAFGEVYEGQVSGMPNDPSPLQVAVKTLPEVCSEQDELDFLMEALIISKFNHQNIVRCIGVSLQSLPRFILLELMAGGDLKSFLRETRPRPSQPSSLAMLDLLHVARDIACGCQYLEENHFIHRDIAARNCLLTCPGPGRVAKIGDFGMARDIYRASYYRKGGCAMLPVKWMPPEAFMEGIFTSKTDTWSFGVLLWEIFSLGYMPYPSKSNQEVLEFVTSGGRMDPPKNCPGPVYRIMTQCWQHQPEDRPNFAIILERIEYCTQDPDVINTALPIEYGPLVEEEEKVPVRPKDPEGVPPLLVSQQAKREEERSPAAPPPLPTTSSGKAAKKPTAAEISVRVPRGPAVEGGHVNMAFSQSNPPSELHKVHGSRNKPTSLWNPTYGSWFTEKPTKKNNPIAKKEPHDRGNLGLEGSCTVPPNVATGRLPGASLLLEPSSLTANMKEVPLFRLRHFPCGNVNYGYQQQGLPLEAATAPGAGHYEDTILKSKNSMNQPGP

In the case of `COc1ccc2[nH]c3c4[nH]c5ccc(OC)cc5c4c4c(c3c2c1)C(=O)NC4=O`, the inhibition came to 33.7% in assay [1]; 15.4% in [2]; 52.3% in [3]; 6.32% in [4]; 34% in [5]; 13.8% in [6]. Besides, the inhibition in assay [7] turned out to be 58.3%; in [8], 3.1%; in assay [9], 12.1%; in assay [10], 11%.

Consider `CS(=O)(=O)CCNCc1ccc(-c2ccc3ncnc(Nc4ccc(OCc5ccccc5)c(C(F)(F)F)c4)c3c2)o1`, for which the inhibition in [1] stood at 2.46%; in assay [2], 4.02%; in assay [3] it was 3.49%; in assay [4], 5.33%; in assay [5], 5.35%; in assay [6] it was 4.27%. Besides, the inhibition in [7] is 4.07%; in assay [8], 4.59%; in assay [9], 4.76%; in assay [10] it was -6%.

Turning to `Cc1cccc(Nc2ncc(-c3ccccc3)o2)c1`, the inhibition in [1] was determined as 5.99%; in assay [2], 3.68%; in assay [3], 19.5%; in assay [4], 4.34%; in [5], 14.2%; in assay [6], 3.9%. In addition, the inhibition was 4.76% in [7], 3.13% in [8], 18% in [9] and -1.8% in [10].

Consider `CCN(CC)S(=O)(=O)c1ccc(OC)c(Nc2ncc(-c3ccccc3)o2)c1`, for which the inhibition is 8.65% in assay [1]; 9.09% in assay [2]; 41.8% in [3]; 3.01% in [4]; 28.1% in assay [5]; 0.5% in assay [6]. In addition, the inhibition in assay [7] amounted to 4.19%; in assay [8] it was 6.09%; in assay [9] it was 36.6%; in assay [10], 0.5%.

Turning to `O=S(=O)(CCNCc1ccc(-c2ccc3ncnc(Nc4ccc(OCc5cccc(F)c5)c(Cl)c4)c3c2)o1)c1ccccc1`, the inhibition in assay [1] worked out at 3.4%; in assay [2] it was 5.4%; in assay [3], 6.85%; in assay [4], 5.27%; in assay [5], 10.1%; in [6], 4.32%. In addition, the inhibition in assay [7] was 6.67%; in assay [8], 4.64%; in [9] it was 8.2%; in assay [10], -7.43%.

Consider `COc1ccc(-c2cc(-c3c[nH]nc3-c3ccccn3)ccn2)cc1`, for which the inhibition in assay [1] came to 5.41%; in [2], 12.3%; in assay [3] it was 48.3%; in assay [4], 14.1%; in [5], 59.8%; in [6] it was 3.73%. Also, the inhibition is 5.23% in assay [7], 3.35% in assay [8], 35.6% in [9] and -6.83% in [10].

As to `CNC(=O)c1cncc(/C=C/c2ccccc2Cl)c1`, the inhibition in assay [1] was found to be 8.51%; in [2], 3.01%; in assay [3], 27%; in assay [4] it was 7.06%; in [5] it was 33.6%; in [6], 0.91%. In addition, the inhibition in [7] is 0.92%; in [8], 4.13%; in assay [9], 21.1%; in assay [10] it was 4.02%.

`COC(=O)Nc1nc2ccc(Oc3ccc(NC(=O)Nc4cccc(Cl)c4)cc3)cc2[nH]1`: the inhibition in [1] is 42.4%; in [2], 7.43%; in assay [3], 22%; in assay [4], 6.59%; in assay [5], 13.3%; in assay [6], 1.45%. Further, the inhibition in assay [7] was 2.26%; in assay [8] it was 12.3%; in assay [9], 28.8%; in [10], -5.74%.

For the compound `Fc1ccc(-c2nn3ncccc3c2-c2ccnc(Nc3ccc4c(c3)OCCO4)n2)cc1`, the inhibition in assay [1] turned out to be 53.4%; in assay [2] it was 29.3%; in assay [3], 72.2%; in assay [4], 11.8%; in [5], 62.6%; in [6], 4.64%. Besides, the inhibition in [7] was 7.86%; in assay [8], 10.4%; in assay [9] it was 56.1%; in [10], -9.81%.

As to `CCN1CCC(CC(=O)Nc2n[nH]c3nnc(-c4cccc(F)c4F)cc23)CC1`, the inhibition is 3.8% in assay [1]; 3.03% in [2]; 2.59% in [3]; 4% in assay [4]; 4.16% in assay [5]; 2.51% in [6]. The inhibition was found to be 0.86% in assay [7], 3.37% in assay [8], 3.96% in assay [9] and 0.47% in [10].

For `COc1cc(N2CCN(C(C)C)CC2)ccc1Nc1nc(Nc2ccc(F)cc2C(N)=O)c2cc[nH]c2n1`, the inhibition worked out at 7.02% in [1]; 0.29% in [2]; 1.6% in assay [3]; 3.76% in assay [4]; 3.4% in assay [5]; 88.3% in [6]. Further, the inhibition was 88.8% in assay [7], -0.12% in [8], 2.78% in [9] and 3.89% in assay [10].

Consider `Fc1ccc(-c2cc(-c3c[nH]nc3-c3ccccn3)ccn2)cc1`, for which the inhibition in assay [1] is 5.68%; in assay [2] it was 5.63%; in assay [3], 17.4%; in assay [4] it was 4.06%; in assay [5], 30.4%; in [6], 4.07%. For the same compound, the inhibition in assay [7] was 5.67%; in [8], 2.48%; in assay [9] it was 7.82%; in [10] it was -7.67%.

As to `COc1cccc(-c2c[nH]c3c(N/N=C/c4ccncc4)ncnc23)c1`, the inhibition was found to be 57.7% in [1]; 73% in assay [2]; 93.2% in assay [3]; 57.6% in assay [4]; 81.7% in assay [5]; 0.85% in assay [6]. The inhibition in [7] was 1.19%; in assay [8] it was 41.8%; in assay [9], 78.6%; in assay [10], -2.43%.

In the case of `CNC(=O)c1cccc(C#Cc2cncnc2Nc2ccc(OCc3cccc(F)c3)c(Cl)c2)c1`, the inhibition in assay [1] worked out at 2.43%; in [2], 0.77%; in [3], 3.36%; in [4], 0.98%; in assay [5] it was 5.91%; in assay [6], 1.88%. The inhibition was 3.83% in assay [7], 2.79% in assay [8], 4.76% in [9] and -1.87% in assay [10].

`CNC(=O)c1cc(-c2ccc(F)cc2)cc(-c2ccc(S(=O)(=O)N3CCCC3)cc2)c1N`: the inhibition in assay [1] came out at 2.16%; in assay [2], 3.15%; in assay [3], 4.16%; in assay [4] it was 3.12%; in assay [5], 5.19%; in assay [6], 1.91%. Further, the inhibition in assay [7] is 2.88%; in assay [8] it was 2.17%; in [9], 3.71%; in [10], -5.35%.

`COc1cc(/C=N/Nc2ncnc3[nH]ncc23)ccc1O`: the inhibition in assay [1] turned out to be 47.4%; in [2] it was 52.5%; in assay [3] it was 87.3%; in assay [4], 35.1%; in [5], 78.9%; in [6] it was 1.72%. Also, the inhibition in assay [7] is 8.84%; in assay [8], 15.6%; in [9], 65.7%; in [10], -3.29%.

Turning to `O=C(O[C@H]1CN[C@H](C#Cc2cc3ncnc(Nc4ccc(Cc5ccccc5)cc4)c3s2)C1)N1CCOCC1`, the inhibition in assay [1] is 0.76%; in assay [2], -1.94%; in [3], 2.37%; in assay [4] it was -0.06%; in assay [5], 0.2%; in [6], 1.1%. Further, the inhibition was 0.46% in assay [7], -0.08% in [8], -0.38% in assay [9] and -5.65% in [10].
